Assay results reported in the supplement of paper PMC12669032.

Tests used:
Assay in all cases: growth AUC relative to DMSO control (median of replicates) (fraction); higher = more growth (less inhibition), active = hit call of the paper
Details in all cases: 20 µM; 24 h;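 active = AUC reduced over 20% with Padj below 0.05 in at least 2 of 3 replicates; inactive = otherwise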
Akkermansia muciniphila = test system: Akkermansia muciniphila
Method in brief: (§1)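 For each compound at 20 µM (1% DMSO), gut bacterial monocultures seeded at OD600 0.05 grew anaerobically in mGAM at 37 °C in round-bottom 96-well plates. Hourly OD600 readings over 24 h gave growth curves whose minimum OD was set to 0. Area under these curves was normalised to the plate median of solvent-only wells, or to row and column medians on the industrial chemical plate. Values are medians of three biological replicates grown on separate days.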

Bacteroides caccae = test system: Bacteroides caccae
Method in brief: as §1

Bacteroides clarus = test system: Bacteroides clarus
Method in brief: as §1

Bacteroides dorei = test system: Bacteroides dorei
Method in brief: as §1

Bacteroides stercoris = test system: Bacteroides stercoris
Method in brief: as §1

[1] = test system: Bacteroides thetaiotaomicron
Method in brief: as §1

Bacteroides uniformis = test system: Bacteroides uniformis
Method in brief: as §1

[2] = test system: Bifidobacterium longum subsp. longum
Method in brief: as §1

Clostridium difficile = test system: Clostridium difficile
Method in brief: as §1

Collinsella aerofaciens = test system: Collinsella aerofaciens
Method in brief: as §1

Coprococcus comes = test system: Coprococcus comes
Method in brief: as §1

Escherichia coli ED1a = test system: Escherichia coli ED1a
Method in brief: as §1

Escherichia coli IAI1 = test system: Escherichia coli IAI1
Method in brief: as §1

Eubacterium rectale = test system: Eubacterium rectale
Method in brief: as §1

[3] = test system: Fusobacterium nucleatum subsp. animalis
Method in brief: as §1

Lactobacillus gasseri = test system: Lactobacillus gasseri
Method in brief: as §1

Lactobacillus paracasei = test system: Lactobacillus paracasei
Method in brief: as §1

Odoribacter splanchnicus = test system: Odoribacter splanchnicus
Method in brief: as §1

[4] = test system: Parabacteroides distasonis
Method in brief: as §1

Parabacteroides merdae = test system: Parabacteroides merdae
Method in brief: as §1

Measured: growth AUC

CCCN(CCC)c1c([N+](=O)[O-])cc(S(C)(=O)=O)cc1[N+](=O)[O-]
inactive: Akkermansia muciniphila 0.897 | Bacteroides caccae 0.942 | Bacteroides clarus 0.963 | Bacteroides dorei 0.937 | Bacteroides stercoris 0.856 | [1] 0.987 | Bacteroides uniformis 0.954 | [2] 0.948 | Clostridium difficile 0.965 | Collinsella aerofaciens 0.914 | Coprococcus comes 1.03 | Escherichia coli ED1a 0.978 | Escherichia coli IAI1 0.962 | Eubacterium rectale 0.974 | [3] 0.948 | Lactobacillus gasseri 0.84 | Lactobacillus paracasei 0.988 | Odoribacter splanchnicus 1.08 | [4] 0.967 | Parabacteroides merdae 0.936

CC1CCCCC1NC(=O)Nc1ccccc1 (mixture of isomers)
inactive: Akkermansia muciniphila 0.952 | Bacteroides caccae 1 | Bacteroides clarus 0.967 | Bacteroides dorei 0.993 | Bacteroides stercoris 0.973 | [1] 0.969 | Bacteroides uniformis 0.959 | [2] 0.898 | Clostridium difficile 1.01 | Collinsella aerofaciens 0.976 | Coprococcus comes 0.989 | Escherichia coli ED1a 0.995 | Escherichia coli IAI1 0.972 | Eubacterium rectale 0.942 | [3] 0.999 | Lactobacillus gasseri 1.01 | Lactobacillus paracasei 0.926 | Odoribacter splanchnicus 1.01 | [4] 0.982 | Parabacteroides merdae 0.986

CNC(=O)ON=C(CS(C)=O)C(C)(C)C (stereo not given)
inactive: Akkermansia muciniphila 1.08 | Bacteroides caccae 1.02 | Bacteroides clarus 0.997 | Bacteroides dorei 1.01 | Bacteroides stercoris 0.97 | [1] 1.02 | Bacteroides uniformis 1.01 | [2] 0.955 | Clostridium difficile 1.02 | Collinsella aerofaciens 1 | Coprococcus comes 1 | Escherichia coli ED1a 1.02 | Escherichia coli IAI1 0.998 | Eubacterium rectale 1.14 | [3] 1.01 | Lactobacillus gasseri 1.06 | Lactobacillus paracasei 0.999 | Odoribacter splanchnicus 1.02 | [4] 1.03 | Parabacteroides merdae 1.01

COP(=O)(OC)C(O)C(Cl)(Cl)Cl (stereo not given)
inactive: Akkermansia muciniphila 0.955 | Bacteroides caccae 1.04 | Bacteroides clarus 1.01 | Bacteroides dorei 1 | Bacteroides stercoris 1.01 | [1] 1.01 | Bacteroides uniformis 1.02 | [2] 1.02 | Clostridium difficile 1 | Collinsella aerofaciens 1.01 | Coprococcus comes 1.03 | Escherichia coli ED1a 1.02 | Escherichia coli IAI1 1.01 | Eubacterium rectale 1.08 | [3] 0.973 | Lactobacillus gasseri 1 | Lactobacillus paracasei 1.02 | Odoribacter splanchnicus 0.965 | [4] 1.04 | Parabacteroides merdae 1

N#Cc1sc2c(=O)c3ccccc3c(=O)c=2sc1C#N
inactive: Akkermansia muciniphila 0.95 | Bacteroides caccae 0.982 | Bacteroides clarus 0.948 | Bacteroides dorei 0.979 | Bacteroides stercoris 0.783 | [1] 0.974 | Bacteroides uniformis 0.882 | [2] 0.84 | Clostridium difficile 0.968 | Collinsella aerofaciens 1.09 | Coprococcus comes 0.921 | Escherichia coli ED1a 0.945 | Escherichia coli IAI1 0.957 | Eubacterium rectale 0.911 | [3] 0.881 | Lactobacillus gasseri 1.01 | Lactobacillus paracasei 0.875 | Odoribacter splanchnicus 0.926 | [4] 0.928 | Parabacteroides merdae 0.968

CSc1nc(N=[N+]=[N-])nc(NC(C)C)n1
inactive: Akkermansia muciniphila 0.963 | Bacteroides caccae 1.04 | Bacteroides clarus 0.993 | Bacteroides dorei 1.04 | Bacteroides stercoris 0.975 | [1] 1.02 | Bacteroides uniformis 1.07 | [2] 0.849 | Clostridium difficile 1.02 | Collinsella aerofaciens 0.998 | Coprococcus comes 0.963 | Escherichia coli ED1a 1.02 | Escherichia coli IAI1 1.01 | Eubacterium rectale 1.05 | [3] 0.812 | Lactobacillus gasseri 1.15 | Lactobacillus paracasei 0.938 | Odoribacter splanchnicus 1.02 | [4] 1.02 | Parabacteroides merdae 1

N#Cc1nn(-c2c(Cl)cc(C(F)(F)F)cc2Cl)c(N)c1SC(F)(F)F
inactive: Akkermansia muciniphila 1.01 | Bacteroides caccae 0.941 | Bacteroides clarus 0.858 | Bacteroides dorei 0.899 | Bacteroides stercoris 1.14 | [1] 0.953 | Bacteroides uniformis 0.928 | [2] 1.09 | Clostridium difficile 0.909 | Collinsella aerofaciens 0.942 | Coprococcus comes 0.857 | Escherichia coli ED1a 1.02 | Escherichia coli IAI1 0.985 | [3] 0.96 | Lactobacillus paracasei 1.04 | Parabacteroides merdae 0.868
active: Eubacterium rectale 0.687 | Lactobacillus gasseri 0.729 | Odoribacter splanchnicus 0.571 | [4] 0.751

Clc1ccc(Cl)c(Cl)c1Cl
inactive: Akkermansia muciniphila 0.865 | Bacteroides caccae 0.985 | Bacteroides clarus 0.958 | Bacteroides dorei 1.02 | Bacteroides stercoris 1.04 | [1] 0.992 | Bacteroides uniformis 0.996 | [2] 0.99 | Clostridium difficile 1 | Collinsella aerofaciens 0.982 | Coprococcus comes 0.989 | Escherichia coli ED1a 0.973 | Escherichia coli IAI1 0.981 | Eubacterium rectale 0.968 | [3] 1.03 | Lactobacillus gasseri 0.945 | Lactobacillus paracasei 1.11 | Odoribacter splanchnicus 0.973 | [4] 0.981 | Parabacteroides merdae 0.999
